# Compound activity (PubChem BioAssay)
# PLCb3 inh: PLC-beta3 (human) inhibition, primary screen; Q01970; inhibition, % at 12.2 µM; AID 720704; 370,000 compounds, 0.18% hits; Purified PLC-beta3, fluorogenic substrate, fluorescence; in the data active = inhibition above about 11%;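 also: 0% = median of compound wells on plate and 100% = full blocker control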
# HGIII-sPLA2 inh: Blocks human group III sPLA2 activity; 370,000 compounds, 0.56% hits; QFRET BODIPY PC-A2 liposome hydrolysis, fluorescence; inhibition, % at 12.2 µM; Q9NZ20;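 active = inhibition above mean plus 3 SD of compounds lying within the high and low control bounds, cut at about 19% in these data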;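 also: 0% = median of test compound wells and 100% = no enzyme DMSO wells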
# Target sequence (Q9NZ20 whole entry, looked up): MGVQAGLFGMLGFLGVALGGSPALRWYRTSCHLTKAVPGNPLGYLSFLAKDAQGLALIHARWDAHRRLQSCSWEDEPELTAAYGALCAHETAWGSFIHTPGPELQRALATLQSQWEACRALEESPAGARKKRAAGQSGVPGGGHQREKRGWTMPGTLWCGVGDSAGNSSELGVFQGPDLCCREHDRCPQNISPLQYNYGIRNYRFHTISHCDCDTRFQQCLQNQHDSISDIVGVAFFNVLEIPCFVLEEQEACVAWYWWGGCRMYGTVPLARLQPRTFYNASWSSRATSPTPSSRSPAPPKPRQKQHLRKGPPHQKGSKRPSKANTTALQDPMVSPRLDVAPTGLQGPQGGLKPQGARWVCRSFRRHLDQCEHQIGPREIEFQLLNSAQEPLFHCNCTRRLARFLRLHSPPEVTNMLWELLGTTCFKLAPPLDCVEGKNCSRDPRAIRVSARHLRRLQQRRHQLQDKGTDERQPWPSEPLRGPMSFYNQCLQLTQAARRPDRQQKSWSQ
# HIF act: HIF pathway transcriptional activation; U2OS HRE-luciferase reporter, luminescence; normalized: DMSO 0%, desferrioxamine 100%; activation, % at 7.5 µM (by protocol); 300,000 compounds, 0.32% hits; AID 1910;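 active = mean activation of at least 10% of the iron chelator positive control signal, with at least half of replicates also reaching 10%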
# PLCg1 inh: PLC-gamma1 (human) inhibition, primary screen | P19174 | purified PLC-gamma1, fluorogenic substrate, fluorescence | inhibition, % at 12.2 µM | 370,000 compounds, 0.84% hits; in the data active = inhibition above about 9.5%
# AHR act: activators of human aryl hydrocarbon receptor; AHR-responsive luciferase reporter cells, luminescence; activation, % at 5 µM; 320,000 compounds, 2.5% hits; AID 2796; in the data active = activation above about 47%;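 also: 0% = vehicle wells and 100% = reference agonist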
# Yeast superoxide: lowers age-related superoxide in aged yeast cells; 330,000 compounds, 0.18% hits; AID 2690; superoxide response (% of plate mean), % at 10 µM; S. cerevisiae aged cells, superoxide DHE fluorescence; hits give low values;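 active = superoxide response under a set limit, about three screen SD below normal, cut at about 65% in these data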;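 also: yeast aged for seven days with compound at 30 °C before DHE staining; 100% = average MFI of all compound-treated wells on the plate with controls excluded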
# The depositor's hits bear a star; x = no result shown; + = active, no number. Hits are enriched below; roughly 3.9% of the tested compounds scored in any of these assays.
SMILES,PLCb3 inh,HGIII-sPLA2 inh,HIF act,PLCg1 inh,AHR act,Yeast superoxide
CC(=O)c1ccc(N2CCN(S(=O)(=O)c3cc4[nH]c(=O)c(=O)[nH]c4cc3C)CC2)cc1,-16.6,15.8,1.0,-11.8,47.1*,93.7
COc1ccc(C(=O)N/N=C\c2ccc(OC)c(COc3ccccc3Br)c2)c(OC)c1,-21.6,-3.1,1.1,-14.5,48.5*,98.2
COC(=O)C1CN(Cc2ccc(OC)cc2)CCS(=O)(=O)N1Cc1ccc(Cl)cc1 (stereo not given),-1.2,4.6,x,0.5,x,x
CCOC(=O)c1c(C)n(C)c2ccc(OCC(N)=O)cc12,3.3,0.7,0.1,3.8,69.8*,102.2
CCN(CC)c1nc2ccccc2c(N)c1-c1ccccc1,-67.4,2.8,-1.1,-59.4,55.5*,87.2
CCOC(=O)N1CCN(c2ccc(Cl)c(Cl)c2)CC1,-0.5,-0.2,107.4*,-1.9,-3.0,87.6
COc1ccc(C(=O)Nc2nnc(-c3cccs3)s2)cc1,0.3,-5.0,3.0,-0.9,66.7*,103.1
Cc1ccc(C2NC(=O)c3n[nH]c(C)c32)cc1 (stereo not given),-15.0,-0.3,x,-5.6,x,x
CCN(C)C(=O)CN1C(=O)C2CCCCN2C(=O)c2ccccc21 (stereo not given),-2.0,12.0,x,-0.6,x,x
CC(C)(C)c1ccccc1OCC(=O)NCc1ccccc1,-8.6,-4.5,-2.1,-2.0,-1.3,110.9
O=C(NCC(c1ccccc1)c1ccccc1)[C@H](Cc1ccccc1)NC1(C(=O)NC2CCCCC2)CCCC1,1.3,-4.9,x,-0.4,x,x
CN(C)c1ccc(NC(=O)c2ccc(COc3cccc(Cl)c3)o2)cc1,-11.5,7.1,1.9,-7.8,70.5*,100.9
COc1cc(NC(=O)c2onc(C)c2Cl)c(OC)cc1Cl,6.4,3.5,0.1,-1.7,59.7*,108.1
COc1ccc(NC(=O)Cn2c(=O)c(C)nc3ccccc32)cc1Cl,-7.5,1.5,0.2,0.8,-3.0,99.2
CCCn1nc(NC(=O)c2ccccn2)c2cc3cc(C)ccc3nc21,-118.3,4.2,3.0,-92.5,14.2,125.8
Cc1ccc(NC(=O)Nc2cc(S(C)(=O)=O)ccc2Cl)cc1,-9.6,-1.3,1.9,0.0,47.0*,93.2
COc1ccc(C(=O)N/N=C/c2c[nH]c3ccccc23)cc1,-18.6,8.7,4.1,-10.6,55.8*,111.4
Nc1ncnc2c1ncn2[C@@H]1O[C@H](C(=O)N[C@@H](CCc2ccccc2)C(=O)N2CCN(C(=O)N3CCOCC3)CC2)[C@@H](O)[C@H]1O,4.5,7.0,x,-1.4,x,x
COc1ccc2ccccc2c1-c1c(C(=O)c2ccc(Br)cc2)[nH]c(N)c1C(=O)NC1CCCCC1,-9.0,0.7,x,-3.5,x,x
Cc1cc(=O)oc2c1c(C)nn2-c1ccc(Br)cc1,1.2,-0.4,0.1,-0.9,67.1*,96.9
O=C(O)CCc1nc(-c2ccccc2)no1,6.3,8.1,-0.3,2.6,5.1,82.0
CC1(Oc2cccc(F)c2)CCN(Cc2ccc3ccccc3c2)C1 (stereo not given),0.1,-0.9,x,0.8,x,x
COC(=O)C(CN)CN1C(=O)c2ccccc2C1=O (stereo not given),0.3,3.2,x,3.9,x,x
C=CCNC(=S)N/N=C/c1ccc(-c2cccc([N+](=O)[O-])c2)o1,2.3,2.2,0.9,0.5,3.9,89.1
CN(C)c1ccc(/C=N/NC(=O)c2ccc3c(c2)OCO3)cc1,-341.2,4.5,2.4,-307.7,x,94.7
SMILES,PLCb3 inh,HGIII-sPLA2 inh,HIF act,PLCg1 inh,AHR act,Yeast superoxide
NC1=NC2(CCCCC2)n2c(nc3ccccc32)N1,2.3,0.1,-0.1,-1.0,3.0,112.5
Fc1cccc(F)c1/C=C/c1ccc2ccccc2n1,-5.3,-2.9,-0.9,-7.1,47.9*,115.7
COc1ccc(C(F)(F)F)cc1NC(=O)C(OC(=O)CNC(=O)c1ccccc1)c1ccccc1 (stereo not given),0.6,-5.2,x,1.3,x,x
COc1cc(/C=C2/SC(=S)N(c3c(C)n(C)n(-c4ccccc4)c3=O)C2=O)ccc1O,-20.6,-3.4,-0.3,-14.6,-2.0,96.4
COc1ccc(C(=O)/C=C/c2ccc(OC3CSC3)cc2)cc1OC,-5.5,2.8,0.4,-5.1,2.7,102.4
O=C(Cn1cc(C(=O)C(F)(F)F)c2ccccc21)NCc1ccco1,-5.9,-6.9,0.7,-0.2,5.7,94.7
CC(C)Oc1cccc(-c2cc(C(=O)NN3CCOCC3)c3ccccc3n2)c1,-35.2,-2.8,0.9,-18.3,28.2,96.6
CCC1(C)N=C(c2ccc3c(c2)OCO3)CC(c2ccccc2O)N1 (stereo not given),-55.2,-6.3,x,-42.4,73.3*,91.0
CCOC(=O)c1cnc2c(OC)cccc2c1Nc1ccc2c(c1)OCCO2,-5.3,-8.1,0.6,-2.0,2.1,57.4*
O=C(Nc1nnc(-c2cccs2)s1)c1cccc(F)c1,-15.1,1.1,x,-6.7,55.9*,116.9
CN(c1cccc(Cl)c1)S(=O)(=O)c1cccc(C(=O)Nc2nc3ccccc3[nH]2)c1,-50.0,5.4,+,-38.2,14.6,100.1
CC(C)Oc1cccc(-c2cc(C(=O)NC(=S)N(C)c3ccccc3C(=O)O)c3ccccc3n2)c1,-110.3,1.3,0.4,-98.4,49.7*,124.9
COc1ccc(-c2nc3c4ccccc4[nH]c(=O)n3n2)cc1,-19.2,-8.6,2.2,-10.1,111.7*,101.5
COCCOc1ccc(C(F)(F)F)cc1NC(=O)c1ccc(C(F)(F)F)cc1,-0.6,0.6,-0.6,1.4,70.1*,139.1
Cc1cc2nc3n(c2cc1C)CCCN3,-6.9,4.0,-0.5,2.0,72.5*,95.6
COc1ccccc1Nc1nc(NCc2ccco2)nc(N)c1[N+](=O)[O-],-3.9,-15.7,0.0,5.2,7.7,77.9
CCOC(=O)[C@@]12CCC3=C1N(CCC3)C(=O)[C@H](CC(=O)N1CCCC1)C2,-0.1,7.0,x,0.0,x,x
Cc1ccc(S(=O)(=O)NCc2ccccc2)cc1C(=O)N1CCN(S(=O)(=O)c2ccccc2)CC1,-0.6,-18.8,x,2.8,x,x
COC(=O)[C@@]12CCCCC3=C1N(CCC3)C(=O)[C@H]2CC(=O)NCc1ccc(OC)c(OC)c1,3.1,10.4,x,3.0,x,x
O=C1CN(c2ccccc2)C(=O)N1,0.9,3.3,47.8*,3.5,7.6,105.0
Cc1cc(C)nc(NC(=NCCc2c[nH]c3ccccc23)NC(=O)Nc2ccccc2)n1,-0.5,-59.5,-0.1,2.4,51.9*,85.8
O=C(NCCc1cccc(Cl)c1)c1cccc([N+](=O)[O-])c1,4.1,-0.8,0.6,7.2,15.9,105.9
O=C(COc1cccc2cccnc12)N/N=C1\SCC(=O)N1Cc1ccccc1,-1.4,2.6,-30.7,0.2,52.4*,110.8
COCCNC(=S)N(CCc1c(C)[nH]c2ccc(OC)cc12)Cc1cccnc1,-3.9,4.6,0.0,-3.3,16.2,84.8
O=C(Nc1cc(Cl)ccc1-n1cncn1)c1ccc(Br)o1,-2.9,9.7,1.2,-3.7,60.7*,102.2
